# Experimental data published in ChEMBL document CHEMBL2218924, “A broad activity screen in support of a chemogenomic map for kinase signalling research and drug discovery” (Biochem J, 2013).
# Legend:
# [1] = molecular target: Calcium/calmodulin-dependent protein kinase type 1 (Homo sapiens) (UniProt Q14012); settings: at 1 µM
# [2] = molecular target: Calcium/calmodulin-dependent protein kinase type 1 (Homo sapiens) (UniProt Q14012); settings: at 10 µM
# [3] = molecular target: Calcium/calmodulin-dependent protein kinase type II subunit gamma (Homo sapiens) (UniProt Q13555); settings: at 1 µM
# [4] = molecular target: Calcium/calmodulin-dependent protein kinase type II subunit gamma (Homo sapiens) (UniProt Q13555); settings: at 10 µM
# [5] = molecular target: Calcium/calmodulin-dependent protein kinase type II subunit delta (Homo sapiens) (UniProt Q13557); settings: at 1 µM
# [6] = molecular target: Calcium/calmodulin-dependent protein kinase type II subunit delta (Homo sapiens) (UniProt Q13557); settings: at 10 µM
# [7] = molecular target: T1, Calcium/calmodulin-dependent protein kinase type IV (Homo sapiens) (UniProt Q16566); settings: at 1 µM
# T1 sequence (whole entry): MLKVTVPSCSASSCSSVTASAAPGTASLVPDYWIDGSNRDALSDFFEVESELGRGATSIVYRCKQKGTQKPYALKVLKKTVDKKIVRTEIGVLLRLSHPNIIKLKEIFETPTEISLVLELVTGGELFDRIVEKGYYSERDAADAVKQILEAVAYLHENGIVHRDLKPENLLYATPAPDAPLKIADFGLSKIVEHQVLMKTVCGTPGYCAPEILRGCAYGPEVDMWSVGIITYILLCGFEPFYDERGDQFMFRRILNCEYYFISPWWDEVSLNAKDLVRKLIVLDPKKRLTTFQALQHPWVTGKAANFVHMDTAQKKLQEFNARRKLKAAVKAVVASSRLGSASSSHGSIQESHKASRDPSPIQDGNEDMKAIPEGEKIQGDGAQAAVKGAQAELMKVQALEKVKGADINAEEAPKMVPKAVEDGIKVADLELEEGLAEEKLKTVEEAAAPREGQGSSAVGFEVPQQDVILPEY
# [8] = molecular target: T1, Calcium/calmodulin-dependent protein kinase type IV (Homo sapiens); settings: at 10 µM
# [9] = molecular target: Death-associated protein kinase 1 (Homo sapiens) (UniProt P53355); settings: at 1 µM
# [10] = molecular target: Death-associated protein kinase 2 (Homo sapiens) (UniProt Q9UIK4); settings: at 1 µM
# [11] = molecular target: Death-associated protein kinase 2 (Homo sapiens) (UniProt Q9UIK4); settings: at 10 µM
# [12] = molecular target: T2, Serine/threonine-protein kinase DCLK2 (Homo sapiens) (UniProt Q8N568); settings: at 1 µM
# T2 sequence (whole entry): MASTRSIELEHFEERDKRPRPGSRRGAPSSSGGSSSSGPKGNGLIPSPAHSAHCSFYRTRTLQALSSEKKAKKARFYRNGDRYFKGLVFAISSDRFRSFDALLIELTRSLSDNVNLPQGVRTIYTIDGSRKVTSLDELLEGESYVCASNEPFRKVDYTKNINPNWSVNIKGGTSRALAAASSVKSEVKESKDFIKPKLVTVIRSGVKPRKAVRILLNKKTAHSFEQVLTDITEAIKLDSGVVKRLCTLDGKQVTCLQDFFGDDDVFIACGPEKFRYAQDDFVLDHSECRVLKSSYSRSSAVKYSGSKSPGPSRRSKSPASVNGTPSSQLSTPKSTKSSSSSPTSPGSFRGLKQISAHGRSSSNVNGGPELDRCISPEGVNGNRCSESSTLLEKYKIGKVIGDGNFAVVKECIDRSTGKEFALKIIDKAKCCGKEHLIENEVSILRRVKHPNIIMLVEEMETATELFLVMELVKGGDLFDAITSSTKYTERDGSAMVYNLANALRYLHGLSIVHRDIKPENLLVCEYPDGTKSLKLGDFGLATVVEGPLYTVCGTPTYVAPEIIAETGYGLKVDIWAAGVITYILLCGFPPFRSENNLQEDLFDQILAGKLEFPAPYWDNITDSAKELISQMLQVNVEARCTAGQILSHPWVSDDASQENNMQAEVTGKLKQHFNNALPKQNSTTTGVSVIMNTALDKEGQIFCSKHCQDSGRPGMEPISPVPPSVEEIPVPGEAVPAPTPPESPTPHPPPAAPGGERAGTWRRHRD
# [13] = molecular target: T3, Discoidin domain-containing receptor 2 (Homo sapiens) (UniProt Q16832); settings: at 1 µM
# T3 sequence (whole entry): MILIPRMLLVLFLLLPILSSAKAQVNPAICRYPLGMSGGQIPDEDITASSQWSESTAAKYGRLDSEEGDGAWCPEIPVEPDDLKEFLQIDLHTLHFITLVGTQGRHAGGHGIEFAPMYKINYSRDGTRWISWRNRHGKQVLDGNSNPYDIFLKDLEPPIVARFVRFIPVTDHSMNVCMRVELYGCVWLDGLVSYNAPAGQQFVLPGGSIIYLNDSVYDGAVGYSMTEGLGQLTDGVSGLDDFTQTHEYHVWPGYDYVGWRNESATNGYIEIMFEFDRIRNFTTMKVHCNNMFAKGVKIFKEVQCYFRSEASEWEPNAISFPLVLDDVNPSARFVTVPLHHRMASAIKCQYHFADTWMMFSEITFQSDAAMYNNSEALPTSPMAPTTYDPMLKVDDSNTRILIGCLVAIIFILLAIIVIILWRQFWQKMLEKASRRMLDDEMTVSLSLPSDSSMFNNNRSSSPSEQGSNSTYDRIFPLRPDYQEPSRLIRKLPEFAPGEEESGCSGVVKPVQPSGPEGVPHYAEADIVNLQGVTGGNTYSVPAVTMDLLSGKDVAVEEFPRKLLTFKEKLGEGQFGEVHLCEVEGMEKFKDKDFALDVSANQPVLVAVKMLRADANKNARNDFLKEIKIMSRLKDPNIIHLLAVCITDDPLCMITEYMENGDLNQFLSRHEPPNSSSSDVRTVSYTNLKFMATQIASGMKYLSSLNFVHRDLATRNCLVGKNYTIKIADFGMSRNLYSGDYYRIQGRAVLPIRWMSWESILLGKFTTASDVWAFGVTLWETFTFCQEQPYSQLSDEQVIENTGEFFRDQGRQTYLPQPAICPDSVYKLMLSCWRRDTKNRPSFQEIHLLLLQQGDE
# [14] = molecular target: T4, Myotonin-protein kinase (Homo sapiens) (UniProt Q09013); settings: at 1 µM
# T4 sequence (whole entry): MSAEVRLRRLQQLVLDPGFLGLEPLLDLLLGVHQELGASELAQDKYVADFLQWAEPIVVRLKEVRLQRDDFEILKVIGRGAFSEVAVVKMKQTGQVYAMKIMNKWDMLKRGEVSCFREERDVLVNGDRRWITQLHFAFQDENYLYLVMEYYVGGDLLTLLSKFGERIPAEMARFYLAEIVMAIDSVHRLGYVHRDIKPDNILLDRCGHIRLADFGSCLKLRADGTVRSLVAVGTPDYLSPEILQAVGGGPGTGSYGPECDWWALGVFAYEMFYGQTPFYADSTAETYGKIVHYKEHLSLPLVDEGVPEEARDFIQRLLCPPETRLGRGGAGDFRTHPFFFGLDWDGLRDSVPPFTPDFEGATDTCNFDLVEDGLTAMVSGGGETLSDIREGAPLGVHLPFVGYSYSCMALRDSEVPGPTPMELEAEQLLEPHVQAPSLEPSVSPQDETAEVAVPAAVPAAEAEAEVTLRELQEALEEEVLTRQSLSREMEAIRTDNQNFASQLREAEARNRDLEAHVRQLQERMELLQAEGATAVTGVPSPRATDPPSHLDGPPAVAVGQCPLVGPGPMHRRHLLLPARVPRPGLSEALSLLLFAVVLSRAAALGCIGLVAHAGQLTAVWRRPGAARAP
# [15] = molecular target: T4, Myotonin-protein kinase (Homo sapiens); settings: at 10 µM
# [16] = molecular target: Calcium/calmodulin-dependent protein kinase type II subunit beta (Homo sapiens) (UniProt Q13554); settings: at 10 µM
# [17] = molecular target: Calcium/calmodulin-dependent protein kinase type II subunit beta (Homo sapiens) (UniProt Q13554); settings: at 1 µM
# [18] = molecular target: Death-associated protein kinase 1 (Homo sapiens) (UniProt P53355); settings: at 10 µM
# [19] = molecular target: T2, Serine/threonine-protein kinase DCLK2 (Homo sapiens); settings: at 10 µM
# [20] = molecular target: T3, Discoidin domain-containing receptor 2 (Homo sapiens); settings: at 10 µM
# Chain of Calcium/calmodulin-dependent protein kinase type II subunit delta (Homo sapiens) (Q13557 whole entry): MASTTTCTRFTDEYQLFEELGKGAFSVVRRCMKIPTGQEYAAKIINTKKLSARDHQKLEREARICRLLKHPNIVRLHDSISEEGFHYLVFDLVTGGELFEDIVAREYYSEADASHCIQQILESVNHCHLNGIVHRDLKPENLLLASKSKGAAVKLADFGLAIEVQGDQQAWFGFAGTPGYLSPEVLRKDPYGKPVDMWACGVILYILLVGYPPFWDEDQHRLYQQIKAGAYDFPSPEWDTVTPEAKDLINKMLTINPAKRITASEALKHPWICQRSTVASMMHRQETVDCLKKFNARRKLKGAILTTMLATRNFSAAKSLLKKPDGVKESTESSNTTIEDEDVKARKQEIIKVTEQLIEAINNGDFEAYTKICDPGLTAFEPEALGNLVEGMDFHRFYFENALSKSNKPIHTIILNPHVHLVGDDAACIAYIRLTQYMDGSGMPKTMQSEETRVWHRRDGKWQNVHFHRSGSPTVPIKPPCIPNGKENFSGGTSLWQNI
# Chain of Calcium/calmodulin-dependent protein kinase type II subunit gamma (Homo sapiens) (Q13555 whole entry): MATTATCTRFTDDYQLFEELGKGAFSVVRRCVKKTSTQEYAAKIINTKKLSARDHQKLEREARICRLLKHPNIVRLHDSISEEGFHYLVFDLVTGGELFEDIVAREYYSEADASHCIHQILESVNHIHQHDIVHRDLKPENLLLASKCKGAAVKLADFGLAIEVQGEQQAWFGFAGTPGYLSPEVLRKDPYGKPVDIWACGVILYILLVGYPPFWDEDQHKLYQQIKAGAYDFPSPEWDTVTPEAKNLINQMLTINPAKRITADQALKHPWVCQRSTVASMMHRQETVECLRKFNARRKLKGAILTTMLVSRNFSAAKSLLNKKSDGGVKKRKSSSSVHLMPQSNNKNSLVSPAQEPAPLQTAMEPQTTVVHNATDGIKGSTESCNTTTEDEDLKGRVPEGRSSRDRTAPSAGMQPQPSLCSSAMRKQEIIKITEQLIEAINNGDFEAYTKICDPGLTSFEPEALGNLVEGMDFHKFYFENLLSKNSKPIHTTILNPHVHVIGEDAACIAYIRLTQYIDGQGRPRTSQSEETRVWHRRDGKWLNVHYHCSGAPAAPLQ
# Chain of Calcium/calmodulin-dependent protein kinase type 1 (Homo sapiens) (Q14012 whole entry, looked up): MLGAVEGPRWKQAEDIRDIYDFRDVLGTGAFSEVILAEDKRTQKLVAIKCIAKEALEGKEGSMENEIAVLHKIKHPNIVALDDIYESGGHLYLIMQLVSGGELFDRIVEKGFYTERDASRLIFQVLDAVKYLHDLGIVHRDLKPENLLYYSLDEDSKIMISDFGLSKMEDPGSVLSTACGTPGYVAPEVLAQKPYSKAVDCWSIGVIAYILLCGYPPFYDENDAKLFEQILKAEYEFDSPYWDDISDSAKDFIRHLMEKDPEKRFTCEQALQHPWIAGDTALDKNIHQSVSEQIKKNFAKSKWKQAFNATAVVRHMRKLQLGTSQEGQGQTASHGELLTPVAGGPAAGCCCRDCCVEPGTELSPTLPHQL
# Chain of Death-associated protein kinase 1 (Homo sapiens) (P53355 whole entry, looked up): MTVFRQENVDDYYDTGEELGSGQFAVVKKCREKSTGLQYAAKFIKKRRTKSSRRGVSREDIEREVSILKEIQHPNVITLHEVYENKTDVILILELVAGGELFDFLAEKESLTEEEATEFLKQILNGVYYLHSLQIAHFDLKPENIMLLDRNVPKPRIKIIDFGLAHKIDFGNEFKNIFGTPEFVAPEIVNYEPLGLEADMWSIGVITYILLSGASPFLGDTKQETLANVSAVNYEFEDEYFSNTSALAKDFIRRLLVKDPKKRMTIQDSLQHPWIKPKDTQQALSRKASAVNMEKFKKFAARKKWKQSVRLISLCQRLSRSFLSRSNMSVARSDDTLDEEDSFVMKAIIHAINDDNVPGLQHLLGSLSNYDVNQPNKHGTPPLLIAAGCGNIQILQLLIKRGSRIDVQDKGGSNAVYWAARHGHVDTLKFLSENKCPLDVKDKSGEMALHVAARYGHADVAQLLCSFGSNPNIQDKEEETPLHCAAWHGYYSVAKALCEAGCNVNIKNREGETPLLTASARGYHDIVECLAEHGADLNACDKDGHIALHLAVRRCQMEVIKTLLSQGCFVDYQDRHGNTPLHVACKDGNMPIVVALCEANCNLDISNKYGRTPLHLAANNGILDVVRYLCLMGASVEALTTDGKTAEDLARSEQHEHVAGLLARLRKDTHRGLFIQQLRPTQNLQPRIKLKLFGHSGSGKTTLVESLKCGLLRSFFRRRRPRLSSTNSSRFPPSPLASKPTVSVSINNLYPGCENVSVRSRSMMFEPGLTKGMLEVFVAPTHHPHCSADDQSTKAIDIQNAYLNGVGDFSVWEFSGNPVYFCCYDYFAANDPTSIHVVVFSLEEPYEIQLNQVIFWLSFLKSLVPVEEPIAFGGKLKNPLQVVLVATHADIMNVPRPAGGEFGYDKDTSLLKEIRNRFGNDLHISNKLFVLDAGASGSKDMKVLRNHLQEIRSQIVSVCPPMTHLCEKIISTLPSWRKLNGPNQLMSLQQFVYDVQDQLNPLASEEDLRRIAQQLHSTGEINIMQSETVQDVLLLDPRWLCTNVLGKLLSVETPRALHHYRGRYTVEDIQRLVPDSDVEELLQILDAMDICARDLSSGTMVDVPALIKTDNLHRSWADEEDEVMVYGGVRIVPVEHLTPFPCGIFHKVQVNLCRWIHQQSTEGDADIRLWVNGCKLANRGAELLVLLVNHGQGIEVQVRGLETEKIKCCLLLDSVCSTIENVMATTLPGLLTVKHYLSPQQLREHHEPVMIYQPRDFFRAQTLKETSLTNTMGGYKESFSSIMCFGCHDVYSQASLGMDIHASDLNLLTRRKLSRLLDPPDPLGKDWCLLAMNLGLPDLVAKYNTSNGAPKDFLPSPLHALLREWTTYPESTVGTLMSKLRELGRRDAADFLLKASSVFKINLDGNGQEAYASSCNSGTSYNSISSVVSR
# Chain of Calcium/calmodulin-dependent protein kinase type II subunit beta (Homo sapiens) (Q13554 whole entry): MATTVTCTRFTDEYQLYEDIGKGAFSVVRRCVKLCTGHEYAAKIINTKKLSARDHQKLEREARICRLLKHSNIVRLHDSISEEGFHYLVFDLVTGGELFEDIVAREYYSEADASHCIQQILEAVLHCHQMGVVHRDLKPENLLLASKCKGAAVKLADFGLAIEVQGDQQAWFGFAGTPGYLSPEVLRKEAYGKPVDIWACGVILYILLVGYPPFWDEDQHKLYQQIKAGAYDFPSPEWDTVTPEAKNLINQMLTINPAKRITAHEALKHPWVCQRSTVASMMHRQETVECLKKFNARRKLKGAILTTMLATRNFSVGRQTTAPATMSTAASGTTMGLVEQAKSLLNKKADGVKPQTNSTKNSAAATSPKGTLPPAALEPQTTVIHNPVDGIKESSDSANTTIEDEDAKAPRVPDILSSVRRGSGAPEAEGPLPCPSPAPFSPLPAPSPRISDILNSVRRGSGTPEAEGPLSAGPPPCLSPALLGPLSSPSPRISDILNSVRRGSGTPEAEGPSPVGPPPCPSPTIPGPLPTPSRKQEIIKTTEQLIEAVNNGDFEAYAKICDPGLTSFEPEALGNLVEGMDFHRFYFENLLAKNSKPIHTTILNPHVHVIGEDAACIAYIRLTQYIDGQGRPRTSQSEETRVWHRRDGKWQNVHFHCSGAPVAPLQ
# Chain of Death-associated protein kinase 2 (Homo sapiens) (Q9UIK4 whole entry, looked up): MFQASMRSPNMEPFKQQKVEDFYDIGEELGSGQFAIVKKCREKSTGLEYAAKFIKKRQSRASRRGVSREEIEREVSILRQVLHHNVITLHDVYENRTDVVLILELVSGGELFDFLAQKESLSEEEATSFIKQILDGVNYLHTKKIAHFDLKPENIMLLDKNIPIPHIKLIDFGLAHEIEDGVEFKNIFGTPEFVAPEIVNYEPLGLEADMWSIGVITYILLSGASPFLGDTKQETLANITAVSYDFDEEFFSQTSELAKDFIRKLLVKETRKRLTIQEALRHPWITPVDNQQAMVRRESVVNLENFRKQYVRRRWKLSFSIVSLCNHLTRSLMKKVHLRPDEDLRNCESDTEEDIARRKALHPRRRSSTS
smiles,measurement,setting,value
CC(C)(C)c1cc(C=C(C#N)C#N)cc(Br)c1O,residual activity,[1],121%
same,residual activity,[2],105%
same,residual activity,[3],102%
same,residual activity,[4],55%
same,residual activity,[5],104%
same,residual activity,[6],46%
same,residual activity,[7],115%
same,residual activity,[8],83%
same,residual activity,[9],101%
same,residual activity,[10],104%
same,residual activity,[11],103%
same,residual activity,[12],109%
same,residual activity,[13],115%
same,residual activity,[14],98%
same,residual activity,[15],107%
N#C/C(=C(\N)Sc1ccc(N)cc1)c1ccccc1C(F)(F)F,residual activity,[9],84%
Oc1cccc(-c2nc(N3CCOCC3)c3oc4ncccc4c3n2)c1,residual activity,[9],99%
CCN(CC)CCCCN1c2ccccc2Oc2ccc(Cl)cc21,residual activity,[9],107%
CN[C@@H]1C[C@H]2O[C@@](C)([C@@H]1OC)n1c3ccccc3c3c4c(c5c6ccccc6n2c5c31)C(=O)NC4,residual activity,[16],0%
O=C(O)/C=C/c1cc(Br)c(Br)c(Br)c1Br,residual activity,[9],86%
CO[C@H]1[C@@H](OC)C[C@H](C)[C@@H](OC)C2=CC(=O)C=C(NC(=O)/C(C)=C/C=C/[C@H](OC)[C@@H](OC(N)=O)/C(C)=C/[C@@H]1C)C2=O,residual activity,[9],96%
c1cc(-c2cnn3cc(-c4ccc(OCCN5CCCCC5)cc4)cnc23)ccn1,residual activity,[2],61%
same,residual activity,[17],48%
same,residual activity,[16],8%
same,residual activity,[3],39%
same,residual activity,[4],7%
same,residual activity,[5],40%
same,residual activity,[6],6%
same,residual activity,[8],87%
same,residual activity,[9],76%
same,residual activity,[18],84%
same,residual activity,[12],124%
same,residual activity,[19],76%
same,residual activity,[20],69%
same,residual activity,[15],80%
C[S+]([O-])c1ccc(-c2nc(-c3ccc(F)cc3)c(-c3ccncc3)[nH]2)cc1 (stereo unspecified),residual activity,[1],115%
same,residual activity,[2],99%
same,residual activity,[17],114%
same,residual activity,[16],98%
same,residual activity,[3],103%
same,residual activity,[4],100%
same,residual activity,[5],108%
same,residual activity,[6],89%
same,residual activity,[7],113%
same,residual activity,[8],98%
same,residual activity,[9],85%
same,residual activity,[18],84%
same,residual activity,[10],90%
same,residual activity,[11],103%
same,residual activity,[12],132%
same,residual activity,[19],111%
same,residual activity,[13],94%
same,residual activity,[20],46%
same,residual activity,[14],122%
same,residual activity,[15],102%
CC(=O)c1ccc(N2CCOCC2)cc1O,residual activity,[9],111%
O=[N+]([O-])/C=C/c1ccc2c(c1)OCO2,residual activity,[1],108%
same,residual activity,[2],84%
same,residual activity,[17],90%
same,residual activity,[16],84%
same,residual activity,[3],107%
same,residual activity,[4],100%
same,residual activity,[5],109%
same,residual activity,[6],97%
same,residual activity,[7],132%
same,residual activity,[8],14%
same,residual activity,[9],85%
same,residual activity,[18],90%
same,residual activity,[10],95%
same,residual activity,[11],127%
same,residual activity,[12],63%
same,residual activity,[19],68%
same,residual activity,[13],100%
same,residual activity,[20],97%
same,residual activity,[14],137%
same,residual activity,[15],134%
